High-throughput results deposited in PubChem by Buhrlage Lab, Dana-Farber Cancer Institute and Novartis Institutes for BioMedical Research (Cambridge, Mass).
USP28 block = inhibitors of human USP28 deubiquitinase. Ubiquitin carboxyl-terminal hydrolase 28 (Homo sapiens), Q96RU2. purified USP28, Ub-rhodamine cleavage fluorescence, 30 min. inhibition, % at 25 µM. hit rate 3% among 47,000. AID 1645857, 2021
Target sequence (Q96RU2 whole entry, looked up): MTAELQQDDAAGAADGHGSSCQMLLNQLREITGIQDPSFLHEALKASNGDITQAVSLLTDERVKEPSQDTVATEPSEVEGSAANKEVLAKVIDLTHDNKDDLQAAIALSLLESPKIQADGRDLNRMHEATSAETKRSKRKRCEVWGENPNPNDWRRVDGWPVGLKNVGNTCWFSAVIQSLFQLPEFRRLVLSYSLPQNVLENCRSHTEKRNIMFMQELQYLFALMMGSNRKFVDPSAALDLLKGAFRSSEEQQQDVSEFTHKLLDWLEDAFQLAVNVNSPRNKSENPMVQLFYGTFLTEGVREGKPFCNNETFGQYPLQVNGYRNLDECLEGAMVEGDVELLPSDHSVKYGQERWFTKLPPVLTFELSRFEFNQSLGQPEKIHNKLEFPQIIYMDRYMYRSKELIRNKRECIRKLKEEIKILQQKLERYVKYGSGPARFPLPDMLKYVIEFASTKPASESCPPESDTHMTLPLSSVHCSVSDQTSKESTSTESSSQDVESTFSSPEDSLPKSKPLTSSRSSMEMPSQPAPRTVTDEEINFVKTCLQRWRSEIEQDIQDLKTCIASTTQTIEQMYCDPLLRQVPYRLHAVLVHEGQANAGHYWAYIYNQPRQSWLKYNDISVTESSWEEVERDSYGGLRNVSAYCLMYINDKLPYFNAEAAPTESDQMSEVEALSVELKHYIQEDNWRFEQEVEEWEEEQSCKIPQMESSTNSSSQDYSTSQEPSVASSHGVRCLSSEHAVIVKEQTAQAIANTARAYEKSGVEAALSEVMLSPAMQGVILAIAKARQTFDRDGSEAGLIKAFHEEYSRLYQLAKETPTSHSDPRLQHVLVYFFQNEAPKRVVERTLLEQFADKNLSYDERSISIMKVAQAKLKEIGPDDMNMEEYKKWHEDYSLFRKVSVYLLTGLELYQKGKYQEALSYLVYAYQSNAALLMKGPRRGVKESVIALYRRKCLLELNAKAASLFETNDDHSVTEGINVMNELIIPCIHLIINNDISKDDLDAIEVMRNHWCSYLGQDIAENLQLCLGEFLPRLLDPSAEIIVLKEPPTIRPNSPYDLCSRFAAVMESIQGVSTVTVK
USP17 block = inhibitors of human USP17 deubiquitinase. Ubiquitin carboxyl-terminal hydrolase 17-like protein 5 (Homo sapiens), A8MUK1. purified USP17, Ub-rhodamine cleavage fluorescence, 3 h. inhibition, % at 50 µM. hit rate 6.5% among 47,000. AID 1645855, 2021
OTUD3 inh = inhibitors of human OTUD3 deubiquitinase; inhibition, % at 25 µM; OTU domain-containing protein 3 (Homo sapiens), Q5T2D3; purified OTUD3, Ub-rhodamine fluorescence, 2 h; hit rate 0.7% among 47,000
USP30 block = inhibitors of human USP30 deubiquitinase; Ubiquitin carboxyl-terminal hydrolase 30 (Homo sapiens), Q70CQ3; hit rate 5.3% among 47,000; AID 1645860, 2021; inhibition, % at 25 µM; purified USP30, Ub-rhodamine cleavage fluorescence
Numbers without * were called inactive; nt = not tested or not shown. This is a sample that favours compounds with a hit; in the whole collection about 11% have one here. Cut-off read from the data, not from the text of the source: active = inhibition above about 30%; inactive = the rest.

SMILES	USP28 block	USP17 block	OTUD3 inh	USP30 block
CCC(C(=O)NCc1ccncc1)N(c1cccc(Cl)c1)S(C)(=O)=O (stereo not drawn)	9.1	-0.9	32.5*	21.7
COc1ccc(OC)c(-n2c(SCC(=O)N3CCc4ccccc43)nnc2-c2cccc(S(=O)(=O)N(C)C)c2)c1	43.3*	48.0*	32.0*	48.7*
O=C(Nc1ccc2c(c1)OCCO2)C1CCC(Cn2cnc3ccccc3c2=O)CC1 (stereo not drawn)	92.5*	-4.4	11.2	16.3
COc1ccc(NC(=O)CSc2cn[nH]n2)cc1	-1.9	2.2	5.4	0.9
COCCCNC(=O)c1ccc(-c2ccc(N3CCCCC3)nc2)cc1	18.4	11.5	15.2	17.2
Cc1ccc(/C=C/C(=O)N2CCC(c3nc(C(=O)N4CCOCC4)c(C)o3)CC2)cc1	7.4	-2.7	6.9	22.9
CCOC(=O)C1CCN(C(=O)c2ccc3c(c2)NC(=O)C2CCCN32)CC1 (stereo not drawn)	11.7	73.2*	-11.1	11.3
COc1ccccc1NC(=O)NCc1nc(-c2ccc(C(F)(F)F)cc2)no1	9.4	24.3	7.5	45.6*
Cc1ccc2nc(NC(=O)C3CCCN3S(=O)(=O)c3ccc4c(c3)OCCO4)sc2c1 (stereo not drawn)	53.4*	6.8	-0.1	0.0
Cc1cccc(NC(=O)c2nn(C)c3ccccc3c2=O)c1	18.9	64.3*	2.6	36.8*
Cc1ccc(S(=O)(=O)N[C@H](C(=O)N2CCC(C(=O)N[C@@H](Cc3ccccc3)C(=O)O)CC2)C(C)C)cc1	9.0	16.7	19.8	31.9*
CC(=O)c1c(C)nn(CC(=O)N2Cc3ccccc3OC3(CCOCC3)C2)c1C	-15.4	-1.4	-3.9	-4.6
O=C(Nc1oc2ccccc2c(=O)c1-c1ccc2c(c1)OCO2)C1CCCCC1	4.9	83.1*	6.5	26.4
CC(Oc1ccc(Cl)cc1)C(=O)Nc1ccc2c(c1)CCC2 (stereo not drawn)	17.6	25.0	22.6	31.8*
O=C(NC1(O)C(=O)c2ccccc2C1=O)c1cccc2c1-c1ccccc1C2=O	15.3	91.2*	23.2	45.2*
O=C(NCc1ccncc1)c1ccc(-n2cccn2)c(C#Cc2cccnc2)c1	-9.2	42.7*	-5.3	-6.7
COC(=O)c1ccc(C2CC(=O)Nc3c2sc(C(=O)O)c3-c2ccc(OC)cc2)cc1 (stereo not drawn)	12.5	11.2	12.7	33.5*
O=C1c2ncccc2N(S(=O)(=O)c2cccc(F)c2)C[C@@H]2C[C@]12c1ccccc1	3.5	-0.1	-5.9	1.8
C=C(C)C1CCC2(C)CC(=O)C=C(C)C2C1 (stereo not drawn)	0.7	0.5	2.9	9.2
O=c1c2nnn(Cc3ccccc3)c2ncn1Cc1nc(-c2cccc(Cl)c2)no1	14.3	-6.9	9.2	35.6*
O=C(CCn1c(=O)c2ccccc2n(Cc2ccccc2F)c1=O)N1CC=C(c2ccccc2)CC1	2.1	5.3	4.1	25.2
O=c1c2cnc(N3CCc4ccccc4C3)nc2ccn1-c1ccc(Cl)cc1	-26.2	-10.9	-21.4	-166.5
COc1ccc(NC(=O)COc2cc(C)nc(-c3ccc(C)cc3)n2)c(OC)c1	11.8	62.9*	10.2	57.5*
Cc1cccc2cc(CN(CCCN3CCOCC3)C(=O)NC3CCCCC3)c(=O)[nH]c12	-4.8	-15.1	-4.6	-12.9
CCOC(=O)c1cnn(-c2nc3ccccc3s2)c1N=CN(C)C	68.6*	69.9*	9.0	97.3*
SMILES	USP28 block	USP17 block	OTUD3 inh	USP30 block
CCOc1ccc(NC(=O)Cn2c(=O)n(CC(=O)NCc3ccc(C)cc3)c(=O)c3sccc32)cc1	14.8	nt	20.3	69.8*
Cc1c(C(=O)Nc2ccccn2)oc2c(Cl)cccc12	22.6	32.7*	17.2	48.1*
C=C(CCC=C(C)C)[C@H]1CC[C@]2(C)[C@@H]1CC[C@@H]1[C@@]3(C)CC[C@H](O)C(C)(C)[C@@H]3CC[C@]12C	4.4	10.6	4.7	2.0
CCOC(=O)c1c(C)nc2c(c1-c1ccccc1)C(=O)CC(C)(C)C2	3.2	0.7	14.2	29.0
CC1(C)O[C@@H](C2CCN(Cc3ccccn3)CC2)C2CC1C[C@H](O)[C@@]2(C)O (stereo partly drawn)	-15.7	-21.6	-7.5	-85.9
O=C(Nc1ccncc1)c1ncoc1-c1cccc(Cl)c1	2.3	7.2	3.9	65.7*
CCc1ccccc1OCCOCCN1CCN(C)CC1	-2.2	-33.8	-4.6	-17.3
Cc1c(C(=O)N2CCCC2)nnn1-c1cccc2c1CCN(CC1CC1)C2	-128.7	-59.6	-59.3	-289.8
CC1CCN(C(=O)Cn2cc(SCC(=O)Nc3ccc4c(c3)OCCO4)c3ccccc32)CC1	37.6*	-0.1	5.6	5.7
Fc1ccc(-c2nsc3c(N4CCCC4)ncnc23)cc1	2.4	32.0*	16.2	19.0
CC(=O)N1CCN(C(=O)c2cccc(Cl)c2)CC2(CNC(=O)C2)C1 (stereo not drawn)	8.2	-2.6	12.6	19.9
CCCCCN1CC(C)C(=O)Nc2ccccc21 (stereo not drawn)	-12.0	5.0	-8.1	-26.3
CN1CCN(C(=O)Cn2cccc2-c2nc(-c3ccccc3)cs2)CC1	0.2	0.3	10.9	-2.5
CSc1cccc(NC(=O)c2cn3c(n2)CCCC3)c1	3.3	-0.4	3.6	8.7
CCc1ccccc1NCc1cc(=O)n2c(C)csc2n1	-26.2	-17.1	-18.6	-94.4
Cc1c(Cc2ccccc2)c(=O)oc2cc(OCc3nn[nH]n3)ccc12	44.2*	35.5*	17.3	37.5*
O=C(Cc1ccc(Br)cc1)Nc1ccc2c(c1)OCO2	9.5	44.2*	2.3	3.4
Cc1c(-c2nnc(-c3ccccn3)o2)nnn1-c1cccc(Cl)c1	94.2*	11.4	20.4	69.5*
Cc1sc2ncn3c(=O)n(CC(=O)Nc4ccc(F)c(Cl)c4)nc3c2c1C	7.3	52.7*	5.8	16.2
O=C(CCCCn1c(=O)c2ccccc2n(CC(=O)Nc2ccc(F)cc2)c1=O)NCCc1ccccc1	9.0	46.7*	15.3	25.6
COc1ccc(-c2noc(CCC(=O)NCc3ccc(F)cc3)n2)cc1	-3.6	14.3	-2.9	9.6
Cc1ccc(C)c(CSc2ncnc3nc[nH]c23)c1	39.8*	-6.2	-2.9	-8.4
CCN1CCN(C(=O)c2ccc3c(c2)NC(=O)C2CCCCN32)CC1 (stereo not drawn)	-9.4	-0.5	-7.1	-43.3
O=c1[nH]c2c(cc1CNc1ccc(Cl)cc1)c(-c1cccc(F)c1)nn2-c1ccccc1	-16.4	37.7*	-7.5	-61.6
CC(Nc1ccc(Oc2ccccc2)cc1)C(=O)Nc1ccc2c(c1)OCO2 (stereo not drawn)	9.5	21.5	9.3	30.1*
COc1cn(-c2ccc(F)cc2)nc1C(=O)Nc1ccc(F)c(F)c1	4.1	35.1*	4.9	32.0*
N#Cc1cccc(NC(=O)COC(=O)c2ccccc2OCc2ccc(Cl)cc2)c1	8.4	-3.7	2.3	5.9
CCN(CC)S(=O)(=O)c1cc(C(=O)Nc2ccc(C)c(C)c2)ccc1Cl	-3.7	-18.0	-1.3	-6.6
